Measurements: PubChem BioAssay AID1159580 (chemical genetic matrix, 2015)
The whole screen tested about 5,500 compounds, of which about 2,000 (36%) were called active. Not shown: some 18% with an inconclusive outcome. Cut-off read from the data, not from the text of the source: active = normalized growth mostly below about 0.91 (no sharp cut-off); inconclusive = no clear call, values can overlap the other calls; inactive = mostly above about 0.92. Some of the results follow.

Assay: chemical genetic growth profiling, strain panel (AID 1159580);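 note: tested at 20 µM; growth read once vehicle control cultures reached saturation at 30 °C; 1 = growth at the plate median or of vehicle wells; lower values mean less growth of the strain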
Settings: growth OD

Measured: normalized growth

COc1ccc2c(=O)cc(-c3ccccc3OC)oc2c1
inactive: S. cerevisiae deletion strains, locus YBR229C, strain ROT2, active compounds read low 0.97 | S. cerevisiae deletion strains, locus YCL029C, strain bik1, active compounds read low 0.946 | S. cerevisiae deletion strains, locus YDL035C, strain GPR1, active compounds read low 0.865 | S. cerevisiae deletion strains, locus YDL074C, strain BRE1, active compounds read low 0.81 | S. cerevisiae deletion strains, locus YDL101C, strain DUN1, active compounds read low 0.933 | S. cerevisiae deletion strains, locus YDL185W, strain tfp1, active compounds read low 0.948 | S. cerevisiae deletion strains, locus YDR162C, strain NBP2, active compounds read low 0.843 | S. cerevisiae deletion strains, locus YDR388W, active compounds read low 0.934 | S. cerevisiae deletion strains, locus YER110C, active compounds read low 0.939 | S. cerevisiae deletion strains, locus YGL078C, strain dbp3, active compounds read low 0.934 | S. cerevisiae deletion strains, locus YHR079C, strain IRE1 (second series), active compounds read low 0.941 | S. cerevisiae deletion strains, locus YHR094C, strain hxt1, active compounds read low 0.961 | S. cerevisiae deletion strains, locus YIL073C, strain SPO22, active compounds read low 0.806 | S. cerevisiae deletion strains, locus YIL125W, strain kgd1, active compounds read low 0.938 | S. cerevisiae deletion strains, locus YJL134W, strain LCB3, active compounds read low 0.985 | S. cerevisiae deletion strains, locus YJL168C, strain set2, active compounds read low 0.941 | S. cerevisiae deletion strains, locus YJL187C, strain SWE1 (second series), active compounds read low 0.918 | S. cerevisiae deletion strains, locus YKL009W, strain mrt4, active compounds read low 0.947 | S. cerevisiae deletion strains, locus YKL068W, active compounds read low 0.963 | S. cerevisiae deletion strains, locus YKL085W, strain MDH1 (second series), active compounds read low 0.97 | S. cerevisiae deletion strains, locus YKL085W, strain MDH1, active compounds read low 0.97 | S. cerevisiae deletion strains, locus YLR058C, strain SHM2, active compounds read low 0.949 | S. cerevisiae deletion strains, locus YLR102C, strain apc9, active compounds read low 0.95 | S. cerevisiae deletion strains, locus YLR262C, strain YPT6, active compounds read low 0.65 | S. cerevisiae deletion strains, locus YML016C, strain PPZ1, active compounds read low 0.974 | S. cerevisiae deletion strains, locus YML124C, strain tub3, active compounds read low 0.94 | S. cerevisiae deletion strains, locus YMR078C, strain ctf18, active compounds read low 0.916 | S. cerevisiae deletion strains, locus YNL067W, strain RPL9B, active compounds read low 0.923 | S. cerevisiae deletion strains, locus YNL250W, strain rad50, active compounds read low 0.984 | S. cerevisiae deletion strains, locus YNL271C, strain bni1, active compounds read low 0.939 | S. cerevisiae deletion strains, locus YNL298W, strain CLA4, active compounds read low 0.912 | S. cerevisiae deletion strains, locus YNL322C, strain KRE1, active compounds read low 0.969 | S. cerevisiae deletion strains, locus YOL012C, strain htz1 0.811 | S. cerevisiae deletion strains, locus YOR061W, strain CKA2, active compounds read low 0.976 | S. cerevisiae deletion strains, locus YOR069W, strain VPS5, active compounds read low 0.957 | S. cerevisiae deletion strains, locus YOR136W, strain idh2, active compounds read low 0.931 | S. cerevisiae deletion strains, locus YOR316C, strain cot1, active compounds read low 0.958 | S. cerevisiae deletion strains, locus YPR119W, strain clb2, active compounds read low 0.941 | S. cerevisiae deletion strains, locus YPR141C, strain kar3, active compounds read low 0.96
active: S. cerevisiae deletion strains, locus YAL013W, strain DEP1, active compounds read low 0.743 | S. cerevisiae deletion strains, locus YBR021W, strain FUR4, active compounds read low 0.797 | S. cerevisiae deletion strains, locus YDL192W, strain arf1, active compounds read low 0.763 | S. cerevisiae deletion strains, locus YDR101C, strain arx1, active compounds read low 0.883 | S. cerevisiae deletion strains, locus YDR318W, strain mcm21, active compounds read low 0.866 | S. cerevisiae deletion strains, locus YDR502C, strain sam2, active compounds read low 0.85 | S. cerevisiae deletion strains, locus YER155C, strain BEM2, active compounds read low 0.869 | S. cerevisiae deletion strains, locus YGL086W, strain mad1, active compounds read low 0.833 | S. cerevisiae deletion strains, locus YGL248W, strain PDE1, active compounds read low 0.825 | S. cerevisiae deletion strains, locus YGR078C, strain PAC10, active compounds read low 0.509 | S. cerevisiae deletion strains, locus YGR135W, strain pre9, active compounds read low 0.812 | S. cerevisiae deletion strains, locus YGR252W, strain gcn5, active compounds read low 0.716 | S. cerevisiae deletion strains, locus YHR030C, strain SLT2, active compounds read low 0.539 | S. cerevisiae deletion strains, locus YHR129C, strain ARP1, active compounds read low 0.849 | S. cerevisiae deletion strains, locus YHR200W, strain rpn10, active compounds read low 0.895 | S. cerevisiae deletion strains, locus YIL066C, strain RNR3, active compounds read low 0.819 | S. cerevisiae deletion strains, locus YIR030C, strain dcg1, active compounds read low 0.905 | S. cerevisiae deletion strains, locus YJL095W, strain BCK1, active compounds read low 0.437 | S. cerevisiae deletion strains, locus YJR043C, strain POL32, active compounds read low 0.778 | S. cerevisiae deletion strains, locus YKR001C, strain vps1, active compounds read low 0.709 | S. cerevisiae deletion strains, locus YLR039C, strain RIC1, active compounds read low 0.642 | S. cerevisiae deletion strains, locus YLR268W, strain sec22, active compounds read low 0.767 | S. cerevisiae deletion strains, locus YLR330W, strain CHS5, active compounds read low 0.629 | S. cerevisiae deletion strains, locus YLR342W, strain FKS1 (second series), active compounds read low 0.716 | S. cerevisiae deletion strains, locus YLR371W, strain rom2, active compounds read low 0.728 | S. cerevisiae deletion strains, locus YLR418C, strain cdc73, active compounds read low 0.468 | S. cerevisiae deletion strains, locus YML032C, strain rad52, active compounds read low 0.879 | S. cerevisiae deletion strains, locus YMR223W, strain ubp8, active compounds read low 0.831 | S. cerevisiae deletion strains, locus YMR307W, strain GAS1, active compounds read low 0.49 | S. cerevisiae deletion strains, locus YNL128W, strain TEP1, active compounds read low 0.708 | S. cerevisiae deletion strains, locus YNL233W, strain BNI4, active compounds read low 0.632 | S. cerevisiae deletion strains, locus YNL307C, strain MCK1, active compounds read low 0.526 | S. cerevisiae deletion strains, locus YNR052C, strain pop2, active compounds read low 0.914 | S. cerevisiae deletion strains, locus YOL006C, strain TOP1, active compounds read low 0.484 | S. cerevisiae deletion strains, locus YOL147C, strain pex11, active compounds read low 0.874 | S. cerevisiae deletion strains, locus YOR144C, strain elg1, active compounds read low 0.916 | S. cerevisiae deletion strains, locus YOR184W, strain ser1, active compounds read low 0.671 | S. cerevisiae deletion strains, locus YPL241C, strain CIN2, active compounds read low 0.918 | S. cerevisiae deletion strains, locus YPR163C, strain tif3, active compounds read low 0.748 | S. cerevisiae deletion strains, locus YPR167C, strain met16, active compounds read low 0.902 | S. cerevisiae deletion strains, strain wtn01, active compounds read low 0.802 | S. cerevisiae strains, strain wild type, active compounds read low 0.589
